Compound activity from PubChem.
Compounds with a hit are over-represented: about 1.7% of the library has one in this group of screens.
EBNA-1 inhibitor: EBNA-1 DNA-binding inhibitors, primary screen, biochemical, fluorescence polarization; inhibition, % at 14.8 µM; 300,000 compounds, 0.34% hits; AID 1950, 2009; in the data active means inhibition above about 28%
LYPLA2 counter: LYPLA2 inhibitors, primary screen, counter-screen for PME1 inhibitor project, biochemical, fluorescence polarization, FP-Rh probe ABPP. AID 2177, 2009. inhibition, % at 5.9 µM. Acyl-protein thioesterase 2 (Homo sapiens), O95372. recombinant LYPLA2. 320,000 compounds, 0.38% hits;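 active means inhibition above the screen-wide mean plus 3 SD, limit set per campaign, cut at about 26% in these data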
Target sequence (O95372 whole entry, looked up): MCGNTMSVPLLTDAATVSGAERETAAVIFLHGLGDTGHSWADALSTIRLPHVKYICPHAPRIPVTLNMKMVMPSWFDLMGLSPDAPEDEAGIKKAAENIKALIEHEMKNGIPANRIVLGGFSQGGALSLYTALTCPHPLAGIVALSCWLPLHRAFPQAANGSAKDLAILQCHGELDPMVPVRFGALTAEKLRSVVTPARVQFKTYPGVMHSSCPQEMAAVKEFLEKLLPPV
GSTO1 inh: inhibitors of recombinant GSTO1, primary screen, counter-screen for RBBP9 inhibitor project, biochemical, fluorescence polarization | Glutathione S-transferase omega-1 (Homo sapiens), P78417 | activity-based probe fluorescence polarization | inhibition, % at 5.96 µM | 300,000 compounds, 1.1% hits | AID 1974, 2009;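 active means inhibition above the campaign mean inhibition plus 3 SD, cut at about 35% in these data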
LYPLA1 inh: LYPLA1 inhibitors, primary screen, counter-screen for PME1 inhibitor project, biochemical, fluorescence polarization, FP-Rh probe ABPP; 320,000 compounds, 0.16% hits; recombinant LYPLA1; inhibition, % at 5.9 µM; Acyl-protein thioesterase 1 (Homo sapiens), O75608;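 active means inhibition above the mean of all tested compounds plus 3 SD, set per campaign, cut at about 14% in these data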;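 further: inhibitors block serine hydrolase probe labeling of LYPLA1 so polarization falls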
Target sequence (O75608 whole entry, looked up): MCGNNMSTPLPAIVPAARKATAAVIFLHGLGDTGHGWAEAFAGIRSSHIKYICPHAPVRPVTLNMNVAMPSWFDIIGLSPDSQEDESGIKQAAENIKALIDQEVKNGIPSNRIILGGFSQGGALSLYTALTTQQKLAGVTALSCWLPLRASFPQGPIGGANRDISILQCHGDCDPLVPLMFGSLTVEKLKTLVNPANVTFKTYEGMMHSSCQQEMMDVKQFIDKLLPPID
PAD4 inh: human PAD4 inhibitors, primary screen, biochemical, fluorescence polarization, 1536-well format; Protein-arginine deiminase type-4 (Homo sapiens), Q9UM07; recombinant PAD4, RCA probe fluorescence polarization; inhibition, % at 6.36 µM; 330,000 compounds, 0.41% hits;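 active means percent inhibition above a cutoff equal to the mean of all tested compounds plus 3 SD, cut at about 15% in these data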
ZTA counter: ZTA (EBV) inhibition in EBNA-1 counter-screen | ZTA-DNA binding, fluorescence polarization | inhibition, % at 11 µM | 320,000 compounds, 0.15% hits; in the data active means inhibition above about 33%
LYPLA1 confirm: LYPLA1 inhibitors, retest, confirmation, counter-screen for PME1 inhibitor project, biochemical, fluorescence polarization, FP-Rh probe ABPP | shares compounds with LYPLA1 inh | recombinant LYPLA1 | inhibition, % at 5.9 µM | 480 compounds, 69% hits;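 active means mean inhibition across replicates above the hit cutoff set in the primary screen, cut at about 15% in these data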;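 further: loss of FP-Rh probe labeling of LYPLA1 seen as lower polarization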
LYPLA2 confirm: LYPLA2 inhibitors, retest, confirmation, counter-screen for PME1 inhibitor project, biochemical, fluorescence polarization, FP-Rh probe ABPP | AID 2232, 2010 | inhibition, % at 5.9 µM | shares compounds with LYPLA2 counter | recombinant LYPLA2 | 1,100 compounds, 72% hits;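 active means mean inhibition across replicates above the hit cutoff set in the primary screen, cut at about 26% in these data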;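 further: blocked labeling of the enzyme by serine hydrolase FP-Rh probe lowers polarization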
Large screens that a line does not name were inactive (follow-up assays come after a bar, where shown).

Cc1csc2nc(SCC(=O)Nc3ccccc3F)[nH]c(=O)c12	none
COc1ccc(-n2nc(C(=O)NCC(=O)N3CCN(Cc4ccccc4)CC3)c3ccccc3c2=O)cc1OC	LYPLA2 counter 38, LYPLA1 inh 20 | LYPLA1 confirm 45 | LYPLA2 confirm 64
CCOC(=O)C1CCN(CC(O)COCc2ccccc2)CC1 (stereo not drawn)	none
O=C(O)c1cccc(NS(=O)(=O)c2ccc3c(c2)C(=O)c2ccccc2C3=O)c1	none
C#CCN1c2ccccc2Sc2cccnc21	LYPLA1 inh 17.4 | LYPLA1 confirm inactive
COc1cc(NC(=O)Cn2ncc3c2-c2ccccc2OC3)cc(OC)c1OC	LYPLA1 inh 19.6 | LYPLA1 confirm inactive
Cc1cc(C)c2oc(C(=O)N3CCN(Cc4ccccc4)CC3)cc(=O)c2c1	LYPLA1 inh 20.9 | LYPLA1 confirm 25.5
O=C(CN1CCN(C(=O)c2ccccc2)CC1)Nc1cc(S(=O)(=O)N2CCCC2)ccc1Cl	LYPLA1 inh 78.1 (no result: EBNA-1 inhibitor, GSTO1 inh) | LYPLA1 confirm 80.6
Cc1ccc(-n2c(C)cc(=O)cc2C)c(C)c1	none
Cc1ccc(OCC(=O)N2CCN(c3ccc([N+](=O)[O-])c(N4CCOCC4)c3)CC2)cc1	LYPLA1 inh 40.5 | LYPLA1 confirm 49.2
O=C(CN1CCN(C(=O)c2ccco2)CC1)Nc1cc(Cl)ccc1Cl	LYPLA1 inh 82.4 | LYPLA1 confirm 84.7
C/C(=N/NC(=O)c1cc2ccccc2cc1O)C1C(=O)c2ccccc2C1=O	LYPLA1 inh 63.2 | LYPLA1 confirm 57.1
CS(=O)(=O)N1CCN=C1SCc1ccc([N+](=O)[O-])cc1	LYPLA1 inh active | LYPLA1 confirm inactive
COc1cc(C(=O)NCc2nnc(SCC(=O)NC3CCCCC3)o2)cc(OC)c1OC	none
Cc1ccc(C(=O)CSc2nnc(-c3ccco3)n2C)cc1	none
Cc1ccccc1Cn1cc(NC(=O)CCCn2nc([N+](=O)[O-])cc2C)cn1	none
COc1ccc(NC(=O)CSc2nncc3ccccc23)cc1	none
Cc1ccc(C)c(C(=O)CSc2nnnn2C(C)C)c1	none
O=C(Nc1ccc2c(c1)CCCN2C(=O)c1cccs1)c1c(F)cccc1F	none
Cc1cc(C)c2c(N)c(C(=O)Nc3ncc(C)s3)sc2n1	LYPLA1 inh 27.5 | LYPLA1 confirm 20.9
O=C(Nc1cccc(S(=O)(=O)NC2=NCCCCC2)c1)c1cc(-c2ccncc2)nc2ccccc12	none
Cc1c(NC(=O)C(C)OC(=O)c2sc3ccccc3c2Cl)c(=O)n(-c2ccccc2)n1C (stereo not drawn)	none
Cc1ccc(OCc2cc(C(=O)N(C)Cc3cnn(-c4ccccc4C)c3)no2)cn1	LYPLA1 inh 27.1 | LYPLA1 confirm 29.2
Cc1nn(-c2ccccc2)c(N2CCCC2)c1/C=N/NC(=S)Nc1ccc(F)cc1	none
CCCOc1ccc(/C(CC)=N/NC(=O)C2(C)CC2(Br)Br)cc1 (stereo not drawn)	LYPLA2 counter 27.9, LYPLA1 inh 17.2 | LYPLA1 confirm inactive
COc1ccc(Cl)cc1NC(=O)CN1CCC(n2nnc3ccccc32)CC1	LYPLA1 inh 14.6 | LYPLA1 confirm 18.8
Cc1ccc(OCC(=O)N2CCN(C(=O)CCC3CCCC3)CC2)cc1	LYPLA2 counter 27, LYPLA1 inh 61 | LYPLA1 confirm 66 | LYPLA2 confirm inactive
Cc1cccc(N2C(=O)CCC2=O)n1	none
COc1cc(CNS(=O)(=O)c2ccc3c(c2)CC(C)N3C(C)=O)cc(OC)c1OC (stereo not drawn)	none
COc1ccc(-n2nc(C(=O)NCC3CCCO3)c3ccccc3c2=O)cc1 (stereo not drawn)	none
C(=C\c1ccccc1)/CN1CCN(c2ncnc3c2oc2ccccc23)CC1	LYPLA2 counter 35, LYPLA1 inh 15 | LYPLA1 confirm 23 | LYPLA2 confirm 32
CCCCCCOC(=O)c1ccc(OC(=O)c2cccnc2)cc1	none
Fc1ccc(CNC(=S)NCc2cccc(Cl)c2)cc1	none
Cc1ccc(S(=O)(=O)NCC(=O)NCC2CCCCC2)cc1C	none
COc1ccccc1NC(=O)Cn1ncc2c1-c1ccccc1OC2	none
COc1ccc2nc(NC(=O)c3sc4nc(C)cc(C)c4c3N)sc2c1	LYPLA1 inh 14.6 | LYPLA1 confirm 17.7
O=C(O)c1cc(NN=C2c3ccccc3-c3ccccc32)ccc1Cl	LYPLA1 inh 16.2 | LYPLA1 confirm 16.4
O=C(CCCc1ccccc1)N1CCN(c2ccc([N+](=O)[O-])cc2)CC1	LYPLA2 counter 38.7, LYPLA1 inh 32.9 | LYPLA1 confirm 41.1 | LYPLA2 confirm 54.0
COc1cc(CNCCCN2CCOCC2)c(Br)cc1OCC(=O)Nc1ccccc1C	LYPLA1 inh 17.1 | LYPLA1 confirm inactive
c1ccc2[nH]c(CN3CCN(c4ncnc5c4oc4ccccc45)CC3)nc2c1	LYPLA1 inh 16.6 | LYPLA1 confirm 18.1
COc1cc(NC(=O)Nc2ccc(Cl)c(Cl)c2)c(C(=O)O)cc1OC	LYPLA1 inh 20.1 | LYPLA1 confirm 18.2
COc1ccc2[nH]c(C(=O)N3CCC(CO)(Cc4cccc(C(F)(F)F)c4)CC3)c(C)c2c1	LYPLA1 inh 19.0 | LYPLA1 confirm 26.1
COc1ccc(OC)c(NC(=O)C2CCC(CNc3c(N4CCC(C)CC4)c(=O)c3=O)CC2)c1 (stereo not drawn)	LYPLA1 inh 45.4 | LYPLA1 confirm 43.6
Cc1ccc(C)c(S(=O)(=O)N2CCN(C(=O)Cc3ccc(S(=O)(=O)N4CCOCC4)s3)CC2)c1	none
Nc1cc(=O)[nH]c(SCC(=O)Nc2ccc(Cl)c(Cl)c2)n1	LYPLA1 inh 15.1 | LYPLA1 confirm 20.5
CCOc1ccc(NC(=S)NC(=O)c2c(Br)cnn2C)c([N+](=O)[O-])c1	LYPLA1 inh 17.6 | LYPLA1 confirm 59.2
O=C(O)c1cccc(-n2cccc2/C=C\[N+](=O)[O-])c1	none
O=C(Nc1ccccc1)c1cccc(N2C(=O)C3C4C=CC(C5CC45)C3C2=O)c1 (stereo not drawn)	none
OCCN(Cc1ccccc1)C(=S)Nc1ccc(Cl)cc1Cl	none
COC(=O)COC(=O)c1ccc(O)cc1	LYPLA1 inh 14.9 | LYPLA1 confirm inactive
CCc1ccc(-c2ccc(SCC(=O)NCC3CCCO3)nn2)cc1 (stereo not drawn)	none
COc1ccc(-n2nc(C(=O)NCC(=O)N3CCN(Cc4ccccc4)CC3)c3ccccc3c2=O)c(OC)c1	LYPLA2 counter 79, LYPLA1 inh 36 | LYPLA1 confirm 39 | LYPLA2 confirm 81
Cc1cc(CN(C)C(=O)c2cc(COc3ccc(C)c(C)c3)on2)on1	none
